In PubChem BioAssay one finds composite z-score and z-score data, which are given here for 11 compounds.

For experiment [1], the system named is PRMT1 (protein arginine N-methyltransferase 1). Kind of experiment: small molecules binding arginine methyltransferase PRMT1 – biochemical, small-molecule microarray, 635 nm fluorescence, primary screen (AID 1088).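 Note: binding of Prmt1 protein to compounds spotted on small-molecule microarray slides.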 The conditions noted are these: higher = more signal.
Experiment [2] is described as follows: growth effects on S. cerevisiae YJM789 – YJM789 clinical isolate, OD600, 24 h, basal, primary screen (AID 1089).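 Note: growth of clinical yeast isolate S. cerevisiae YJM 789 seeded 1000 cells per well; test concentration not given here.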 Conditions: higher = more signal, called active from +8 up or from −8 down.
A short description of experiment [3]: S. pombe growth modifiers, basal conditions – strain 972, OD600, 24 h, no modulator, primary screen (AID 1090).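 Note: basal condition with compound alone and no growth modifier present; test concentration not given here.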 The conditions noted are these: S. pombe 972 growth, higher = more signal, called active from +8 up or from −8 down.
The nature of experiment [4]: budding yeast growth modifiers under rapamycin – strain BY4716, OD600, 96 h, primary screen (AID 1091). Note: test concentration not given here. Conditions: S. cerevisiae BY4716 + rapamycin, higher = more signal, called active from +8 up or from −8 down.
Experiment [5] addresses Torsin-1A-interacting protein 2 (Homo sapiens) (UniProt Q8NFQ8). Kind of experiment: small molecules binding lysate-expressed LULL1 – cell lysate, human LULL1 lysate, 635/667 nm fluorescence, primary screen (AID 1092).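 Note: probe is lysate of COS7 cells overexpressing human LULL1; score merges per-feature 667 nm fluorescence with signal-to-noise.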 The conditions noted are these: small-molecule microarray, hLULL1 lysate binding, 635 nm fluorescence; higher = more signal.
Experiment [6] is described as follows: optical density change of DRC41 E. coli – strain DRC41, OD650, 24 h, E. coli filamentation project, primary screen (AID 1093).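 Note: MC1000 strain lacking acrAB efflux and sulA so SOS filamentation is blocked; test concentration not given here.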 Conditions: E. coli DRC41 growth, higher = more signal, called active from +8 up or from −8 down.
A short description of experiment [7]: probe aLefty2 binding to arrayed compounds – biochemical, biotinylated probe, 635/667 nm fluorescence, primary screen (AID 1094).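 Note: score merges spot fluorescence near 667 nm with spot signal-to-noise ratio.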 The conditions noted are these: small-molecule microarray, higher = more signal.
The test system of experiment [8] is Noggin (protein binding on small-molecule microarray). Kind of experiment: small molecules binding Noggin protein – biochemical, 635/667 nm fluorescence, primary screen (AID 1095).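 Note: score merges 667 nm feature fluorescence with signal to noise over triplicate slides.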 Conditions: 635 nm fluorescence, higher = more signal.
Experiment [9] addresses Neurogenic locus notch homolog protein 3 (Homo sapiens) (UniProt Q9UM47). Kind of experiment: small molecules binding NOTCH3 protein – biochemical, 635/667 nm fluorescence, primary screen (AID 1096). The conditions noted are these: small-molecule microarray, 635 nm fluorescence, higher = more signal.
Experiment [10] can be described thus: probe aEGFR binding to arrayed compounds – biochemical, biotinylated probe, 635/667 nm fluorescence, primary screen (AID 1097).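 Note: probe is a biotinylated anti-EGFR antibody binding compounds printed on slides; score combines fluorescence near 667 nm and signal to noise of each spot.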 Conditions: small-molecule microarray, higher = more signal.

Calls of active or inactive are those of the source.

Chain of Torsin-1A-interacting protein 2 (Homo sapiens) (Q8NFQ8 whole entry, looked up): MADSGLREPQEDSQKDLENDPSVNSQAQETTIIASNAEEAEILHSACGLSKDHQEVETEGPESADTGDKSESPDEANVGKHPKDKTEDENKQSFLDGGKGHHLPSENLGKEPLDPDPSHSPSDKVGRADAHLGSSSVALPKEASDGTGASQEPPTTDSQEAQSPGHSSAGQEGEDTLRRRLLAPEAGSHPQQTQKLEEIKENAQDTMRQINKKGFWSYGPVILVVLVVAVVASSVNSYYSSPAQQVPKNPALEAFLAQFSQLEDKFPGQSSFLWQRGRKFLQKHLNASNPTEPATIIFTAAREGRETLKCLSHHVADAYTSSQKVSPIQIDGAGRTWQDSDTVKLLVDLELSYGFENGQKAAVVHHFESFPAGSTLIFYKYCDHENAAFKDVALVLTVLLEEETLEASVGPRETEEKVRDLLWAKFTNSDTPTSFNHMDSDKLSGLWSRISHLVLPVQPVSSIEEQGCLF
Chain of Neurogenic locus notch homolog protein 3 (Homo sapiens) (Q9UM47 whole entry, looked up): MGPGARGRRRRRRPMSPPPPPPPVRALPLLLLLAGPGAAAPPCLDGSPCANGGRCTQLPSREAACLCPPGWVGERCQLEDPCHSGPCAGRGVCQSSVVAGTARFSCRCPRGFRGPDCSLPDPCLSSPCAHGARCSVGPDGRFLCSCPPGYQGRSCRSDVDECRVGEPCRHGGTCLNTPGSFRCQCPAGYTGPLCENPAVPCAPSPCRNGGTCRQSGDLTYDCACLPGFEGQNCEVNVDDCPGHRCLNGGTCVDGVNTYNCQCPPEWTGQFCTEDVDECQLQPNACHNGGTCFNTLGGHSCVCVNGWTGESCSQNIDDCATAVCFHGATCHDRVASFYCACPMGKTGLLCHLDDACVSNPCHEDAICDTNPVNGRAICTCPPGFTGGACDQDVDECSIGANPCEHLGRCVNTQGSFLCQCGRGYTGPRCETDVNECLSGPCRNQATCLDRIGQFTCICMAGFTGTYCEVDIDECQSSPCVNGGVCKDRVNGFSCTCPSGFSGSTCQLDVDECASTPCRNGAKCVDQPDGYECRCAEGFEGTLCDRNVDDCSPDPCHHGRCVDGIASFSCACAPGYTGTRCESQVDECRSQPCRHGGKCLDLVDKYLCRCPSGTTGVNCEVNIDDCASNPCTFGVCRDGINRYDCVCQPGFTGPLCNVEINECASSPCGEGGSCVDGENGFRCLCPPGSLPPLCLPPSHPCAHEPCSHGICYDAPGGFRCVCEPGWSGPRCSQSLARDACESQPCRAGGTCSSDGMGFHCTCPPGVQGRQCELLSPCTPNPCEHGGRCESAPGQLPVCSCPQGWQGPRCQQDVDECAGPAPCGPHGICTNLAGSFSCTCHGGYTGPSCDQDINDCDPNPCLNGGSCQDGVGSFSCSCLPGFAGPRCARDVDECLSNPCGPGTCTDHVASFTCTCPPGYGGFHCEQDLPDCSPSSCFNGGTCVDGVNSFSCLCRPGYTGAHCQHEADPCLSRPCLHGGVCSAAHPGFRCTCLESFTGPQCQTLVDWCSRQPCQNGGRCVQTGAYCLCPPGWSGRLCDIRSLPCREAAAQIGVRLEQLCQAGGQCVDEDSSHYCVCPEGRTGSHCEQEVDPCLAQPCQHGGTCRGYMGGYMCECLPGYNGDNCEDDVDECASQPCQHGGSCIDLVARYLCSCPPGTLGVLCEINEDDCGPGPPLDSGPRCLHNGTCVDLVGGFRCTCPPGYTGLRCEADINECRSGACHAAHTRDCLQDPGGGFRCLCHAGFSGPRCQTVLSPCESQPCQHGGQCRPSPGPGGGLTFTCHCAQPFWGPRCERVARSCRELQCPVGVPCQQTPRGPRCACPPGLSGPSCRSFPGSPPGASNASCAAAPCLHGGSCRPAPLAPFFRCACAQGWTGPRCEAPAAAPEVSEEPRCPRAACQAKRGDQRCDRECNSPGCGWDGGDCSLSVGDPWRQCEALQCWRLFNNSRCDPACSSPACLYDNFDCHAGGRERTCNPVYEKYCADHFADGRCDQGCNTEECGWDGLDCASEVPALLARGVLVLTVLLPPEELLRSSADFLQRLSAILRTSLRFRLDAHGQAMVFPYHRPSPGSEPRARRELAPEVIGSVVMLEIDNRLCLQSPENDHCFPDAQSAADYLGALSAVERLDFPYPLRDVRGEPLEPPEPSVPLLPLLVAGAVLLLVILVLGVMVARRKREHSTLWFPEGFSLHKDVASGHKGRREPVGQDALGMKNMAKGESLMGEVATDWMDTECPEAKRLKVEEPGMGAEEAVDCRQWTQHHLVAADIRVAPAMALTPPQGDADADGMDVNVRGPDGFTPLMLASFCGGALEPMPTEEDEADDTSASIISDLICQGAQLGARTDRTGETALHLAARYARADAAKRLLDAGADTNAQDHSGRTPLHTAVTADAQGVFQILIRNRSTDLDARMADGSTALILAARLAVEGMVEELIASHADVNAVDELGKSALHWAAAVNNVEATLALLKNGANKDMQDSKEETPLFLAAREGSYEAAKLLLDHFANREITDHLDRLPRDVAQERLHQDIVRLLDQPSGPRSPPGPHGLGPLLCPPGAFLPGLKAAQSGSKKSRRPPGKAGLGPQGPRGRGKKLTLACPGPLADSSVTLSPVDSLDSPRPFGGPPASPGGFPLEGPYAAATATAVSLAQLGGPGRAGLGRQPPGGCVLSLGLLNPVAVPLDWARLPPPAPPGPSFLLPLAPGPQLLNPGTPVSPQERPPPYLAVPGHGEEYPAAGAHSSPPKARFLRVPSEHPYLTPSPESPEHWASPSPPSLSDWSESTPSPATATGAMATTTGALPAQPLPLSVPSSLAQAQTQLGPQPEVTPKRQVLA

In the case of `C=CCNC(=O)[C@H]1[C@@H]2C(=O)O[C@@H](c3ccccc3)[C@@H](c3ccccc3)N2[C@@H](c2ccc(O)cc2)[C@]12C(=O)N(C(=O)OCCOC)c1ccc(C#CC3=CCCCC3)cc12`, the composite z-score in [1] is 1.54; in experiment [5] it was 3.14; in experiment [7] it was 0.862; in [8], 1.78; in experiment [9] it was 1; in experiment [10] it was -0.21. Besides, the z-score in experiment [2] was 0.576 (inactive); in [3], 0.111 (inactive); in experiment [4], 1.12 (inactive); in [6], 0.111 (inactive).

`COC(=O)[C@@H]1CC[C@H](C)[C@@H](c2ccc(C)cc2)N1C(=O)c1ccc(C=NOC(C)CN2CCCCc3nc(C)c(C)cc32)cc1` (stereo not given in full): the composite z-score is -0.066 in experiment [1]; -0.0101 in experiment [5]; -0.0332 in experiment [7]; 0.149 in experiment [8]; -0.145 in experiment [9]; -0.0929 in experiment [10]. In addition, the z-score was -0.632 (inactive) in experiment [2], -11.8 (active) in experiment [3], 0.325 (inactive) in [4] and 0.829 (inactive) in experiment [6].

For the compound `Cc1cc2c(nc1C)CCCN2CC(C)ON=C1[C@H]2CCn3c(=O)n(-c4ccccc4)c(=O)n3[C@H]2[C@H](O)[C@@H]2O[C@H]12` (stereo not given in full), the composite z-score in experiment [1] is 1.51; in experiment [5] it was 1.42; in experiment [7], -0.138; in [8], 0.725; in experiment [9], 1.01; in experiment [10] it was -0.0141. The z-score was -0.706 (inactive) in experiment [2], -0.829 (inactive) in experiment [3], -0.115 (inactive) in experiment [4] and -0.414 (inactive) in experiment [6].

Regarding `CC(C)=CCCC(C)=CCON=C1[C@H]2CCn3c(=O)n(Cc4cc5c(cc4Cl)OCO5)c(=O)n3[C@H]2[C@H](O)[C@@H]2O[C@H]12`, the composite z-score is -0.477 in experiment [1]; -0.658 in [5]; 0.0392 in experiment [7]; 0.482 in experiment [8]; 0.554 in [9]; 0.112 in [10]. Also, the z-score is 0.175 (inactive) in experiment [2], -0.105 (inactive) in experiment [3], 0.545 (inactive) in experiment [4] and -0.996 (inactive) in [6].

With `C=COC[C@H]1CN2[C@@H](CC[C@@H](C)[C@@H]2c2ccc(Br)cc2)C(=O)O1`, the composite z-score in experiment [1] was 1.4; in experiment [5], 1.99; in experiment [7] it was -0.155; in experiment [8], 0.372; in [9] it was 0.521; in [10] it was 0.0402. Further, the z-score is -2.69 (inactive) in [2], -4.68 (inactive) in experiment [3], -1.52 (inactive) in [4] and -0.0786 (inactive) in experiment [6].

For `COC(=O)C1=CCC(c2cccc(Cl)c2)O1` (stereo not given), the composite z-score in experiment [1] is 0.0357; in [5], 1.82; in experiment [7] it was -0.043; in experiment [8], -0.485; in experiment [9] it was -0.223; in experiment [10], -0.106. Also, the z-score in experiment [2] is -1.6 (inactive); in experiment [3] it was -1.54 (inactive); in experiment [4] it was 4.34 (inactive); in experiment [6], -0.215 (inactive).

As for `C[C@H]1CC[C@@H](C(=O)O)N[C@@H]1c1ccc(C#CCN(C)C)cc1`, the composite z-score in experiment [1] is -0.521; in experiment [5], -0.141; in [7], -0.128; in [8] it was 0.102; in experiment [9], 0.498; in experiment [10], -0.0564. The z-score in experiment [2] was 1.07 (inactive); in experiment [3] it was -0.509 (inactive); in experiment [4], -0.434 (inactive); in experiment [6], 0.657 (inactive).

With `Cc1ccc(S(=O)(=O)N[C@@H]2COC(=O)[C@H](C)COC(=O)CC=C[C@H]2C)cc1`, the composite z-score in experiment [1] is -0.365; in experiment [5], -0.366; in experiment [7] it was -0.18; in [8], 0.984; in [9] it was 0.566; in [10], -0.215. The z-score is 1.4 (inactive) in experiment [2], 1.05 (inactive) in experiment [3], 1.2 (inactive) in [4] and -0.234 (inactive) in experiment [6].

On to `CCOC(=O)CCN1C(=O)[C@H]2[C@H]3[C@H](O)C=CC(=O)[C@@H]3CC[C@H]2C1=O`, for which the composite z-score in experiment [1] was 0.0492; in experiment [5] it was 0.215; in experiment [7] it was -0.239; in experiment [8] it was 0.641; in [9], 0.629; in experiment [10], 0.0439. Further, the z-score was 0.595 (inactive) in experiment [2], 0.361 (inactive) in experiment [3], 1.42 (inactive) in experiment [4] and 0.399 (inactive) in experiment [6].

As for `C=C(/C(=C/C[C@@H](OC(=O)c1ccncc1)c1ccc(OCCO)cc1)c1cnc2ccccc2c1)C(C)C`, the composite z-score in experiment [1] is 1.55; in experiment [5], 0.65; in experiment [7] it was -0.0262; in experiment [8] it was 1.65; in experiment [9], 1.07; in experiment [10], -0.0949. Further, the z-score in experiment [2] was -24.8 (active); in experiment [3], -20.4 (active); in [4], -4.32 (inactive); in experiment [6] it was 1.23 (inactive).

Turning to `CC(CCN1CCc2nc(-c3ccccc3)c(-c3ccccc3)cc2C1)=NOC(C)CN1CCCCc2nc(C)c(C)cc21` (stereo not given), the composite z-score in [1] was 0.948; in [5], 1.53; in experiment [7], -0.0813; in [8], 0.454; in experiment [9], 0.905; in experiment [10], -0.0565. Moreover, the z-score in [2] is -1.03 (inactive); in experiment [3], -3.01 (inactive); in experiment [4], -3.08 (inactive); in experiment [6], 0.74 (inactive).
